Results: PubChem BioAssay AID588405 (Sanford-Burnham Center for Chemical Genomics, 2011)
Out of some 360,000 compounds screened, about 6,200 (1.7%) were called active.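 How the source made its calls: active means inhibition of at least 50% at 20 µM; inactive means the rest.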 Only a selection was taken, and actives are over-represented in it overall.

Assay: inhibition of PEG-3 promoter activity – cell-based, HeLa, luciferase luminescence, primary screen (AID 588405)
Conditions: HeLa PEG-Prom luciferase reporter, overnight, at 20 µM, active compounds read high
With `CC(=O)Nc1ccc(-c2ccnc3c2CC(C(=O)NC(C)C)O3)cc1` (centres undefined) the inhibition was -1.44% (inactive). For `CC(C)Cn1cc(-c2cncc3nccn23)cn1`, the inhibition was 5.62% (inactive). In the case of `Cc1ccccc1-c1nc(NC(C)C)nc2cc(-c3ccccc3)sc12`, the inhibition is reported as 7.19% (inactive). For `Cc1csc(NC(=O)CSc2nc(=O)cc(N)n2-c2ccc(F)cc2)n1`, the inhibition was 1.12% (inactive). In the case of `CCn1cc(CN2CCC(C(=O)Nc3cccc(-c4cccc(Cl)c4)c3)CC2)c(C)n1`, the inhibition is reported as 105% (active). For `CCOC(=O)/C=c1\s/c(=C\c2ccc(C#N)cc2)c(=O)n1CC(=O)Nc1cccc(C)c1C`, the inhibition was 57.2% (active). In the case of `CCN1CCC2(CC1)N=C(c1ccc(F)cc1)C(=S)N2C(=O)c1ccc(C)cc1`, the inhibition is reported as 90% (active). In the case of `CC(=O)c1ccc(Nc2nc(C(N)c3ccccc3)cs2)cc1` (centres undefined), the inhibition is reported as -58.5% (inactive). For `Cc1ccc(CN2CC(N3CCC(Cc4ccccc4)CC3)CS2(=O)=O)cc1` (centres undefined), the inhibition was 15.9% (inactive). In the case of `CCCC[C@@H]1CN=C(N)N1CCc1cccc(F)c1`, the inhibition is reported as 2.77% (inactive). In the case of `O=C(CCl)Nc1cccc(CP(=O)(c2ccccc2)c2ccccc2)c1`, the inhibition is reported as 22.4% (inactive). In the case of `CN(C)CCCN(C(=O)c1ccc(S(=O)(=O)N2CCCCCC2)cc1)c1nc2ccc(Br)cc2s1`, the inhibition is reported as 57.8% (active). In the case of `c1cc(-c2ccc3[nH]ccc3c2)n2ccnc2c1`, the inhibition is reported as -57.5% (inactive). For `O=C(Nc1cccnc1)c1ccc(Cl)cc1[N+](=O)[O-]`, the inhibition was -0.43% (inactive). For `Cc1ccc(C(=O)N/C(=C\c2ccc(F)cc2)C(=O)NCCN2CCOCC2)cc1`, the inhibition was -0.33% (inactive). In the case of `COc1ccc(NC(=O)/C(N=Nc2cccc(S(=O)(=O)Nc3ccc(SC(F)F)cc3)c2)=C(\C)O)cc1`, the inhibition is reported as 50.3% (active). For `CC(C#N)OC(=O)c1cccnc1SCC(=O)Nc1ccc2c(c1)OCO2` (centres undefined), the inhibition was -92% (inactive). In the case of `C=C(C)C(=O)O[C@H]1C/C(C)=C\C(=O)/C=C(\C)[C@H](O)[C@@H]2OC(=O)C(=C)[C@@H]21`, the inhibition is reported as 94.4% (active). For `Cc1cccc(CN2CCN(C3CN(Cc4cn(Cc5ccccc5F)nn4)S(=O)(=O)C3)CC2)c1` (centres undefined), the inhibition was -6.63% (inactive). In the case of `O=S1(=O)CC(N2CCN(CCO)CC2)CN1C1CCCC1` (centres undefined), the inhibition is reported as -8.51% (inactive). In the case of `COc1cccc(-c2cnc3c(NC(C)=O)cc(-c4cc(F)ccc4OC)cn23)c1`, the inhibition is reported as 23.8% (inactive). With `CCCC(=O)NC(C)C(c1cccs1)N1CCN(c2ccccc2)CC1` (centres undefined) the inhibition was 7.84% (inactive). For `CCOC(=O)c1c(-n2cnnn2)sc(C)c1C`, the inhibition was -0.91% (inactive). For `CC1(C(=O)NS(=O)(=O)c2ccc(C#N)cc2)CCN1C(=O)c1ccc(C2CCCCC2)cc1` (centres undefined), the inhibition was -8.94% (inactive).
